Results with a measured potency or affinity are listed apart. Calls of active or inactive are those of the source. The rule behind the calls is not given here.
Columns and labels:
[1] = A549 cell cytotoxicity, dose response, cytotoxicity control, plate reader, cherry-pick, antagonist series (AID 743412)
[2] = HepG2 cell cytotoxicity, dose response, cytotoxicity control, plate reader, cherry-pick, antagonist series (AID 743416)
[3] = molecular target: Melanocortin receptor 4 (Homo sapiens) (UniProt P32245); test: MC4R antagonists, dose response, counter-screen for LGR2 antagonist project, cell-based, plate reader, cherry pick (AID 743444)

Row | SMILES | outcome [1] | outcome [2] | outcome [3]
1 | COc1ccccc1C=NNC(=O)c1ccncc1 | inactive | inactive | inactive
2 | CCc1nnc(NC(=O)CSc2nnc3ncccn23)s1 | inactive | inactive | inactive
3 | CCc1nnc2cccc(Cl)n12 | inactive | inactive | inactive
4 | COc1ccc(NC(=O)Nc2ccc3c(c2)CC(=O)N([C@@H](C)CO)C[C@@H](C)[C@H](CN(C)Cc2ccncc2)O3)cc1 | inactive | – | inactive
5 | C[C@@H]1CN([C@H](C)CO)C(=O)c2c(c3ccccc3n2C)-c2ccccc2CO[C@H]1CN(C)S(=O)(=O)c1cn(C)cn1 | inactive | inactive | inactive
6 | COc1ccccc1CNS(=O)(=O)c1ccc(N2CCCC2)cc1Br | inactive | inactive | inactive
7 | CC(C)c1ccc(NC(=O)N2CCN(S(=O)(=O)c3ccccc3)CC2)cc1 | inactive | inactive | inactive
8 | O=S1(=O)CCOC[C@H](CC2CCCCC2)N1Cc1ccccc1F | inactive | inactive | inactive
9 | Cc1ccnc(N2C(=O)c3ccccc3C2Nc2ccc3c(c2)OCCO3)c1 (stereo unspecified) | inactive | inactive | inactive
10 | CCn1cc(S(=O)(=O)Nc2cccnc2)cn1 | inactive | inactive | inactive
11 | O=C(Cc1ccccc1Cl)Nc1cccnc1 | inactive | inactive | inactive
12 | N#C[C@H]1[C@@H](c2ccc(C3=CCCCC3)cc2)[C@H](CO)N1C(=O)c1ccccn1 | inactive | – | inactive
13 | COc1ccc2c3c([nH]c2c1)[C@H](CO)N(C(C)=O)CC31CCN(C(=O)CN2CCOCC2)CC1 | inactive | inactive | inactive
14 | CO[C@H]1CN(C)C(=O)c2ccc(NC(=O)C3CC3)cc2OC[C@@H](C)N(C(=O)Cc2ccccn2)C[C@H]1C | inactive | inactive | inactive
15 | Cc1ccc(S(=O)(=O)N2CCCc3nc(-c4ccc(F)cc4)ccc32)cc1 | inactive | – | inactive
16 | C[C@@H]1CN([C@H](C)CO)C(=O)c2cc(C#CCN(C)C)cnc2O[C@@H]1CN(C)C(=O)CN1CCOCC1 | inactive | inactive | inactive
17 | O=C(NCc1ccco1)c1cc(NS(=O)(=O)c2cccc([N+](=O)[O-])c2)ccc1O | inactive | inactive | inactive
18 | Cc1ccc(NC(=O)c2ncn(CC(=O)NCc3ccc4[nH]ccc4c3)n2)cc1C | inactive | inactive | inactive
19 | COc1ccc(N(CC(=O)NCc2cccs2)S(=O)(=O)c2ccc(C(C)=O)cc2)cc1 | inactive | – | inactive
20 | Cc1ccc(CNS(=O)(=O)c2ccc3c(c2)CCN3C(=O)CCCC(=O)O)cc1 | inactive | – | inactive
21 | CCc1ccc2ncc(S(=O)(=O)c3ccc(C)c(C)c3)c(N3CCCC3)c2c1 | inactive | inactive | inactive
22 | C[C@H](CO)N1C[C@H](C)[C@H](CN(C)C(=O)Nc2ccccc2)OCCCC[C@H](C)Oc2ccc(NC(=O)NC3CCCCC3)cc2C1=O | inactive | inactive | inactive
23 | CO[C@H]1CN(C)C(=O)c2ccc(NC(=O)c3ccc(-c4ccccc4)cc3)cc2OC[C@@H](C)NC[C@@H]1C | inactive | inactive | inactive
24 | CC(=O)c1ccc(S(=O)(=O)N2CCC(NC(=O)Nc3cccc(F)c3)CC2)cc1 | inactive | inactive | inactive
25 | CCOC(=O)C1=CCN(S(=O)(=O)c2ccccc2C)C1c1cccc(C)c1 (stereo unspecified) | inactive | inactive | inactive
26 | O=C(c1ccc(F)cc1)N1CC(=O)N2[C@@H](CO)[C@@H](c3ccc(C#CC4CCCC4)cc3)[C@@H]2C1 | inactive | inactive | inactive
27 | CC(=O)Nc1cccc(-c2ccnc3c2CC(C(=O)NCc2cccnc2)O3)c1 (stereo unspecified) | inactive | inactive | inactive

Reference: PubChem BioAssay
